The supplement of paper PMC6555819

How the values were obtained:
Experiment in all cases: PBM binding z-score (relative to random genomic background probes); higher = stronger binding; sequences stand for … in GC…GCGATTGACAGCGTAGAATGAAGG
[1] = system: PPARg:RXRa DBDmut IVT, anti-RXR (DBD mutation: RXRa K156A/R161A, NR concentration 270 nM, RXRa partner concentration 90 nM)
Procedure, shortened: (§1)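 The probes on custom Agilent 4×180K protein-binding microarrays were double-stranded, with 34-nt variable regions bearing direct-repeat seeds, single-nucleotide variants, half-site ablations and random human genomic background sequences. Incubation lasted 1 h with ligand-free nuclear receptor dimers in PBS pH 7.4, 2% milk, 0.02% Triton X-100, 1 mM DTT, 0.2 mg/mL BSA and 0.4 mg/ml salmon testes DNA. Antibodies against each partner (one per run) detected bound dimers, and fluorescence scans were regression-normalized. Binding z-scores take the random background probes as reference.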

[2] = system: PPARg:RXRa IVT, anti-PPARg (NR concentration 270 nM, RXRa partner concentration 90 nM)
Procedure, shortened: as §1

[3] = system: PPARg DBDmut:RXRa IVT, anti-PPARg (DBD mutation: PPARg1 K132A/R137A, NR concentration 270 nM, RXRa partner concentration 90 nM)
Procedure, shortened: as §1

[4] = system: PPARg DBDmut IVT, anti-PPARg (DBD mutation: PPARg1 K132A/R137A, NR concentration 270 nM)
Procedure, shortened: as §1

[5] = system: PPARg homodimer (NR concentration 180 nM)
Procedure, shortened: as §1

[6] = system: PXR:RXRa (NR concentration 270 nM, RXRa partner concentration 90 nM)
Procedure, shortened: as §1

[7] = system: PXR homodimer (NR concentration 270 nM)
Procedure, shortened: as §1

[8] = system: RARa:RXR (NR concentration 270 nM, RXRa partner concentration 90 nM)
Procedure, shortened: as §1

[9] = system: RARa homodimer (NR concentration 270 nM)
Procedure, shortened: as §1

[10] = system: RARb:RXRa (NR concentration 270 nM, RXRa partner concentration 90 nM)
Procedure, shortened: as §1

Sequence	PBM binding z-score [1]	PBM binding z-score [2]	PBM binding z-score [3]	PBM binding z-score [4]	PBM binding z-score [5]	PBM binding z-score [6]	PBM binding z-score [7]	PBM binding z-score [8]	PBM binding z-score [9]	PBM binding z-score [10]
TCTTCTAGATCAAAGGTTAAGAAAGCCGAAGCCT	2.42	3.52	0.463	0.915	1.09	1.63	-0.258	2.74	0.0747	1.98
CGAACGAAGGCATGAGTTGATAGCAAATGCCGAT	-0.501	-0.459	-1.26	-0.962	-0.786	-0.575	-0.461	-0.544	-0.843	-0.545
CTTACAGGGTCAGCTAGGCCAGAGTAGGGACGGC	2	2.59	-0.146	-0.1	0.148	1.88	-0.368	2.75	0.0802	4.04
ACTATTACTTGACTTAGGGCAACCGATACGACGC	0.692	0.81	1.57	1.96	1.24	0.284	0.533	0.623	1.42	0.876
CAAACTAGGTCAAAGTTCAAAGTCGAGCCAACCA	8.26	8.92	2.7	3.37	3.22	6.38	5.12	7.88	1.43	5.27
TCTAGTTGGTCAAAGGGCACACACTCGAAATGCG	2.22	3.89	0.5	0.679	1.73	1.7	0.178	2.72	0.588	2.6
GCTCGGAGGACAAGGTCAGACCTTTGTCCGTAGA	-0.401	1.17	-0.273	-0.216	0.937	2.18	-0.193	2.61	-0.422	3.67
CTCGAAGGGTCGGTTGAGGTGAGTATACGGATAA	-0.575	0.478	-0.346	0.307	0.548	1.86	0.399	1.32	-0.148	1.88
CCAGACAGGTGATAAGGTAACTCAGCCTCGATTA	0.812	0.261	0.0987	-0.29	1.14	-0.0216	0.227	0.472	0.984	0.359
CCAGTCAGGTGAGAAGGTAACTCAGCCTCGATTA	1.41	1.02	-1.66	-1.63	0.612	-0.228	-0.000389	0.355	0.15	0.754
TCATATTGGTAATACAGGTGAAAGTCGGCATCTA	2.7	1.89	0.751	1.85	1.69	0.947	0.763	1.09	1.43	0.496
TCTGCTAGGCCAACGATGGTCAGCTAATCTGCTA	1.09	0.619	-0.0832	-1.02	-1.45	-0.538	-1.31	-0.793	-1.04	0.786
